ChEMBL document CHEMBL1961873, “Compounds: GSK PKIS; Assays: Nanosyn kinase panel” (2012)

Biological target: Protein kinase C alpha type (Homo sapiens) (UniProt P17252)
Conditions: at 0.1 µM

Compound	inhibition
CCCN1CCC=C(c2ccc(Nc3nc(Nc4ccccc4C(N)=O)c4cc[nH]c4n3)c(C)c2)C1	0.33%
CS(=O)(=O)CCNCc1nc(-c2ccc3ncnc(Nc4ccc(F)c(Cl)c4)c3c2)cs1	0.29%
COc1cc2c(cc1Nc1nc(N3CCc4ccccc43)c3cc[nH]c3n1)N(C(=O)CN(C)C)CC2	0.7%
COc1cc2ncn(-c3cc(OCc4ccccc4Cl)c(C(N)=O)s3)c2cc1OC	0%
CS(=O)(=O)CCNCc1ccc(-c2ccc3ncnc(Nc4ccc(OCc5ccccc5)c(Cl)c4)c3c2)o1	0.09%
Nc1ncnc2occ(-c3ccc(NC(=O)Nc4cccc(C(F)(F)F)c4)cc3)c12	0.88%
COc1ccc(-c2ccncc2)cc1C(N)=O	1.07%
Fc1cccc(COc2ccc(Nc3ncnc4cc(-c5ccc[nH]5)sc34)cc2Cl)c1	-3.29%
CCn1c(-c2nonc2N)nc2c(N3CCCC3)nccc21	-0.23%
Cc1nn(C)c2cc(N(C)c3ccnc(Nc4cccc(S(N)(=O)=O)c4)n3)ccc12	1%
CC(=O)Nc1cccc(C#Cc2cncnc2Nc2ccc(OCc3cccc(F)c3)c(Cl)c2)n1	1.1%
Nc1nc(-c2ccc3c(c2)C(=Cc2cc(Br)c(O)c(Br)c2)C(=O)N3)cs1	-0.01%
CCN1CCC(CC(=O)Nc2n[nH]c3nc(-c4cccs4)c(Br)cc23)CC1	-0.16%
COc1ccc2cc(-c3c(-c4ccncc4)nc(-c4ccc([S+](C)[O-])cc4)n3C)ccc2c1 (stereo not drawn)	0.25%
NS(=O)(=O)c1ccc(N/N=C2\C(=O)Nc3ccc(C(=O)NCCc4c[nH]cn4)cc32)cc1	1.52%
CS(=O)(=O)CCNCc1ccc(-c2ccc3ncnc(Nc4ccc(OCc5cccc(F)c5)c(C(F)(F)F)c4)c3c2)o1	1.25%
Nc1nc(-c2ccccn2)c(-c2ccc3ncccc3n2)s1	1.07%

Compound	inhibition
c1cnn2ncc(-c3ccnc(Nc4ccc5c(c4)OCCO5)n3)c2c1	2.47%
Cc1ccc(C(=O)NC2CCCCC2)cc1-c1ccc(C(=O)NCC2CC2)cc1	0.96%
CS(=O)(=O)Nc1ccc(N/C=C2\C(=O)Nc3ccccc32)cc1	-0.53%
CC1=C(C(=O)Nc2ccc3[nH]ncc3c2)C(c2ccc3ccccc3c2)CC(=O)N1 (stereo not drawn)	1.26%
CC1=C(C(=O)Nc2ccc3[nH]ncc3c2)C(c2ccc(Cl)c(Cl)c2)CC(=O)N1 (stereo not drawn)	0.41%
COc1ccc(COc2ccc(Cc3cnc(N)nc3N)cc2OC)cc1	1.05%
NCc1ccc(-c2nc(-c3ccc(Cl)c(O)c3)c(-c3ccncc3)[nH]2)cc1	0.75%
COc1cc2ncn(-c3cc(O[C@@H](C)c4ccccc4Cl)c(C(N)=O)s3)c2cc1OC	1.75%
CCc1cccc(NC(=O)Nc2ccc(Oc3ccc4nc(NC(=O)OC)[nH]c4c3)cc2)c1	0.7%
CCn1c(-c2nonc2N)nc2cncc(C(=O)N3CCNCC3)c21	0.92%
O=C1Nc2ccc(C(=O)c3ccco3)cc2C1=Cc1cc(Cl)c(O)c(Cl)c1	1.38%
COc1ccc(-c2coc3ncnc(N)c23)cc1	0.29%
CCn1c(-c2nonc2N)nc2cncc(C(=O)N3CC[C@H](N)C3)c21	5.69%
Cc1cccc(-c2n[nH]cc2-c2ccc3ncccc3n2)n1	0.19%
NS(=O)(=O)c1cccc(-c2ccc3c(NC(=O)C4CC4)n[nH]c3c2)c1	-0.24%
COC(=O)Nc1nc2cc(Oc3ccc(NC(=O)Nc4cccc(C(=O)O)c4)cc3)ccc2[nH]1	-3.01%
CN1CCC(C(=O)Nc2n[nH]c3nnc(-c4ccccc4)cc23)CC1	0.67%

Biological target: Protein kinase C alpha type (Homo sapiens) (UniProt P17252)
Conditions: at 1 µM

Compound	inhibition
CCCN1CCC=C(c2ccc(Nc3nc(Nc4ccccc4C(N)=O)c4cc[nH]c4n3)c(C)c2)C1	6.13%
CS(=O)(=O)CCNCc1nc(-c2ccc3ncnc(Nc4ccc(F)c(Cl)c4)c3c2)cs1	0.92%
COc1cc2c(cc1Nc1nc(N3CCc4ccccc43)c3cc[nH]c3n1)N(C(=O)CN(C)C)CC2	1.9%
COc1cc2ncn(-c3cc(OCc4ccccc4Cl)c(C(N)=O)s3)c2cc1OC	1.42%
CS(=O)(=O)CCNCc1ccc(-c2ccc3ncnc(Nc4ccc(OCc5ccccc5)c(Cl)c4)c3c2)o1	-0.42%
Nc1ncnc2occ(-c3ccc(NC(=O)Nc4cccc(C(F)(F)F)c4)cc3)c12	1.68%
COc1ccc(-c2ccncc2)cc1C(N)=O	1.9%
Fc1cccc(COc2ccc(Nc3ncnc4cc(-c5ccc[nH]5)sc34)cc2Cl)c1	-1.9%
CCn1c(-c2nonc2N)nc2c(N3CCCC3)nccc21	0.84%
Cc1nn(C)c2cc(N(C)c3ccnc(Nc4cccc(S(N)(=O)=O)c4)n3)ccc12	6.39%
CC(=O)Nc1cccc(C#Cc2cncnc2Nc2ccc(OCc3cccc(F)c3)c(Cl)c2)n1	0.59%
Nc1nc(-c2ccc3c(c2)C(=Cc2cc(Br)c(O)c(Br)c2)C(=O)N3)cs1	1.51%
CCN1CCC(CC(=O)Nc2n[nH]c3nc(-c4cccs4)c(Br)cc23)CC1	0.74%
COc1ccc2cc(-c3c(-c4ccncc4)nc(-c4ccc([S+](C)[O-])cc4)n3C)ccc2c1 (stereo not drawn)	0.94%
NS(=O)(=O)c1ccc(N/N=C2\C(=O)Nc3ccc(C(=O)NCCc4c[nH]cn4)cc32)cc1	5.32%
CS(=O)(=O)CCNCc1ccc(-c2ccc3ncnc(Nc4ccc(OCc5cccc(F)c5)c(C(F)(F)F)c4)c3c2)o1	1.29%
Nc1nc(-c2ccccn2)c(-c2ccc3ncccc3n2)s1	1.65%

Compound	inhibition
c1cnn2ncc(-c3ccnc(Nc4ccc5c(c4)OCCO5)n3)c2c1	20.4%
Cc1ccc(C(=O)NC2CCCCC2)cc1-c1ccc(C(=O)NCC2CC2)cc1	2.17%
CS(=O)(=O)Nc1ccc(N/C=C2\C(=O)Nc3ccccc32)cc1	0.61%
CC1=C(C(=O)Nc2ccc3[nH]ncc3c2)C(c2ccc3ccccc3c2)CC(=O)N1 (stereo not drawn)	1.61%
CC1=C(C(=O)Nc2ccc3[nH]ncc3c2)C(c2ccc(Cl)c(Cl)c2)CC(=O)N1 (stereo not drawn)	1.24%
COc1ccc(COc2ccc(Cc3cnc(N)nc3N)cc2OC)cc1	1.13%
NCc1ccc(-c2nc(-c3ccc(Cl)c(O)c3)c(-c3ccncc3)[nH]2)cc1	2.46%
COc1cc2ncn(-c3cc(O[C@@H](C)c4ccccc4Cl)c(C(N)=O)s3)c2cc1OC	3.87%
CCc1cccc(NC(=O)Nc2ccc(Oc3ccc4nc(NC(=O)OC)[nH]c4c3)cc2)c1	0.72%
CCn1c(-c2nonc2N)nc2cncc(C(=O)N3CCNCC3)c21	1.73%
O=C1Nc2ccc(C(=O)c3ccco3)cc2C1=Cc1cc(Cl)c(O)c(Cl)c1	3.32%
COc1ccc(-c2coc3ncnc(N)c23)cc1	1.92%
CCn1c(-c2nonc2N)nc2cncc(C(=O)N3CC[C@H](N)C3)c21	45.5%
Cc1cccc(-c2n[nH]cc2-c2ccc3ncccc3n2)n1	-0.46%
NS(=O)(=O)c1cccc(-c2ccc3c(NC(=O)C4CC4)n[nH]c3c2)c1	0.92%
COC(=O)Nc1nc2cc(Oc3ccc(NC(=O)Nc4cccc(C(=O)O)c4)cc3)ccc2[nH]1	-3.65%
CN1CCC(C(=O)Nc2n[nH]c3nnc(-c4ccccc4)cc23)CC1	1.72%
